Test results reported in PubChem BioAssay (NCI).
This is part of a sample that, as a whole, favours compounds with a hit. Of some 83,000 tested, about 20% had one in any assay.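 Values shown are percent growth following 48 h exposure of cells in 96-well plates to a single concentration of compound; below 10 was considered active.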 A number with no mark means an inactive call. Active and inactive are the calls of the source.

What was measured:
Assay in all cases: NCI-60 one-dose screen, 48 h (100 = growth as untreated, 0 = no growth, -100 = all killed)
Settings in all cases: 10 µM unless noted
[1] = system: SK-MEL-2 melanoma
[2] = system: EKVX NSCLC
[3] = system: SN12C renal
[4] = system: UO-31 renal
[5] = system: TK-10 renal
[6] = system: ACHN renal
[7] = system: CAKI-1 renal
[8] = system: A498 renal
[9] = system: CCRF-CEM leukemia
[10] = system: MOLT-4 leukemia
[11] = system: RPMI-8226 leukemia
[12] = system: OVCAR-8 ovarian
[13] = system: OVCAR-5 ovarian
[14] = system: OVCAR-4 ovarian
[15] = system: SK-OV-3 ovarian
[16] = system: IGROV1 ovarian
[17] = system: OVCAR-3 ovarian
[18] = system: HS 578T breast
[19] = system: NCI/ADR-RES ovarian

Compound	growth [1]	growth [2]	growth [3]	growth [4]	growth [5]	growth [6]	growth [7]	growth [8]	growth [9]	growth [10]	growth [11]	growth [12]	growth [13]	growth [14]	growth [15]	growth [16]	growth [17]	growth [18]	growth [19]
COc1cc2nc(Cl)nc(Nc3ccc(S(=O)(=O)Nc4nccs4)cc3)c2cc1OC	102%	93.9%	95.7%	85.4%	119%	88.2%	88.2%	136%	117%	99.3%	107%	97.3%	111%	103%	101%	107%	116%	99.5%	104%
COc1cccc2c1C(=O)c1c(O)c3c(c(O)c1C2=O)CC(O)(/C(C)=N/NC(=O)CCCCC(=O)N/N=C(\C)C1(O)Cc2c(O)c4c(c(O)c2C(OC2CC(N)C(O)C(C)O2)C1)C(=O)c1c(OC)cccc1C4=O)CC3OC1CC(N)C(O)C(C)O1 (centres undefined)	-56.9% [5 µM] (active)	-16.2% [5 µM] (active)	-2.85% [5 µM] (active)	-16.9% [5 µM] (active)	-29.5% [5 µM] (active)	-33.6% [5 µM] (active)	-40% [5 µM] (active)	-84.5% [5 µM] (active)	-26.4% [5 µM] (active)	-46.8% [5 µM] (active)	-66% [5 µM] (active)	5% [5 µM] (active)	7.09% [5 µM] (active)	-9.94% [5 µM] (active)	-7% [5 µM] (active)		-37.2% [5 µM] (active)	-40.4% [5 µM] (active)	75.6% [5 µM]
O=C(NCCc1ccc(O)c(O)c1)C12CC3CC(CC(C3)C1)C2	66.7%	111%	96.7%	66.2%	90.3%	90.7%	51.5%	101%	23.7%	72.9%	22.5%	95.6%	66.3%	87.3%	86.7%	56.1%	86%	83.3%	61.1%
CCOC(=O)c1csc(NC(=O)COc2cccc(/C=C3\Oc4cc(OC)ccc4C3=O)c2)n1	83.5%	98.6%	109%	-38.8% (active)	125%	95.5%	92.3%	108%	62.3%	65.1%	64.4%	74.2%	130%	90%	101%		78.4%	91.3%	79.4%
Cc1nc2ccccc2c(/C=C/c2ccc(Cl)cc2)c1C(=O)/C=C/c1ccc(F)cc1	3.88% (active)	29.9%	-10.2% (active)	-79.4% (active)	43.3%	3.87% (active)	-10.1% (active)	-4.11% (active)	6.9% (active)	4% (active)	-25.1% (active)	12.8%	-19.7% (active)	25.8%	61.9%	-5.53% (active)	-19.2% (active)	8.46% (active)	-0.868% (active)
COc1ccc(C(=NN=C(N)N)c2ccc(OC)cc2)cc1	32.3%	81.9%	49.9%	62.4%	40.1%	37.6%	73.4%	66.7%	60%	40%	49.4%	56.7%	69.1%	39.3%	11%	36.3%	17%	65%	83.5%
O=C1/C(=C/c2ccccc2)CCc2nc3ccccc3c(/C=C/c3ccc(Cl)cc3)c21	93.7%	79%	83.5%	69.1%	145%	97.3%	83.7%	92.1%	84.1%	80.3%	75.9%	87.7%	108%	80.5%	81.8%	72.3%	90.1%	104%	89.4%
CCCCN(CCCC)CC(C)(C)C(O)c1ccc(OC)c2ccccc12 (centres undefined)	76.7%	44%	46.7%	34.1%	51.4%	56.5%	23.1%	59.3%	50%	27.6%	4.33% (active)	74.2%	57.6%	56.7%	79.1%	-13.4% (active)	-11.9% (active)	55.7%	49.3%
O=C(Cc1ccc(F)c(F)c1)Nc1cc(C2(C(F)(F)F)CC2)nn1Cc1ccccc1	-32.9% (active)	6.62% (active)	6.15% (active)	-3.87% (active)	3.48% (active)	-13.2% (active)	-18.4% (active)	-34% (active)	20.1%	8.42% (active)	3.57% (active)	6.55% (active)	2.55% (active)	10.2%	-24.7% (active)	30.3%	7.3% (active)	-2.64% (active)	4.36% (active)
O=C(NC(Cc1nnc2n(Cc3ccccc3)c(=O)c3c4c(sc3n12)CCCC4)c1ccc(Cl)cc1)c1ccccc1 (centres undefined)	95.7%	94.6%	92.4%	-5.74% (active)	99%	67.5%	94.3%	83.5%	80.5%	53.1%	67.9%	91.3%	104%	81%	109%		90.4%	91.3%	93.9%
O=C(/C=C/c1c(Cl)nc2sccn12)c1ccc(F)c(F)c1	74.7%	74%	76.5%	64%	91.6%	81.1%	81.2%	73.6%	71.7%	66.7%	55.6%	92.7%	76.2%	79.4%	71.3%	87.5%	81.7%	73.3%	85.6%
CNC(=O)CCN1CCN(CC/C=C2\c3ccccc3Sc3ccc(Cl)cc32)CC1	28.5%	103%	95.5%	53.9%	81.4%	94.3%	94%	74.5%	90.2%	50.9%	70.1%	88.5%	96.3%	105%	122%		57.8%	65.4%	98.3%
COc1cccc(-c2nc3sccn3c2-c2ccnc(NCCNS(=O)(=O)c3ccc(C(F)(F)F)cc3)c2)c1	47.5%	40.4%	40.7%	-23.8% (active)	49.2%	-60.2% (active)	34.5%	18.9%	22.6%	13.7%	3.52% (active)	27.1%	88%	16.3%	40.5%	45.2%	40.7%	30.5%	19.9%
O=C1NC(=Nc2ccc(Cl)cc2)S/C1=C\c1cn(-c2ccccc2)nc1-c1ccccc1	103%	85.3%	79.3%	87.2%	60.9%	91.9%	94.7%	79.7%	60.6%	81.7%	83.3%	75.1%	98.6%	0.154% (active)	104%	79.7%	89.2%	71%	91.6%
O=c1[nH]nc(-c2ccccc2)c2c(-c3ccccc3)onc12	30.7%	25.4%	56.3%	16.9%	62.5%	47.5%	28.7%	7.76% (active)	21.3%	30.2%	19.5%	54.3%	58.7%	64.1%	15.4%	13.2%	-15.8% (active)		30.4%
O=C(c1ccccc1)c1c(/C=C/c2ccccc2)nc2ccccc2c1/C=C/c1ccc(Br)cc1	110%	102%	92.7%	68.2%	107%	97%	80.9%	79.9%	97%	94.6%	104%	102%	103%	88%	96.3%	103%	89.4%	91.3%	102%
